# Assay outcomes as filed in PubChem.
# Rows were chosen to be rich in hits. Some 2.5% of all compounds tested hit in one or more screens of this group.
# Cruzain inh Det = qHTS Assay for Promiscuous and Specific Inhibitors of Cruzain (with detergent); hit rate 0.43% among 200,000; Cruzipain (Trypanosoma cruzi), P25779; purified cruzain, Z-FR-AMC fluorescence, 0.01% Triton; AID 1478, 2009; Potency, µM, most hits filed as inhibitors; further: nearly all actives have a fitted effect of over 40% in size
#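 Detergent-containing arm of a paired screen for aggregation-based inhibition: 0.01% Triton X-100 present. Cruzain at 1.5 nM cleaved 2 uM Z-FR-AMC at pH 5.5 with 5 mM DTT; AMC fluorescence gain over 60 s measured activity.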
# Cruzain noTriton = qHTS Assay for Promiscuous and Specific Inhibitors of Cruzain (without detergent). Cruzipain (Trypanosoma cruzi), P25779. purified cruzain, Z-FR-AMC fluorescence, no detergent. Potency, µM, actives largely listed as inhibitors. hit rate 2.3% among 200,000. AID 1476, 2009; further: nearly all actives have a fitted effect of over 40% in size
#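 Detergent-free condition (0.00005% Triton X-100) in acetate buffer pH 5.5 with DTT. 1.5 nM enzyme and compound were pre-mixed 15 min, then 2 uM Z-FR-AMC substrate added; reaction progress from fluorescence change between first and third reads (60 s).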
# Papain inh = qHTS Assay for Inhibitors of Papain: Counterscreen for Cruzain Assay | shares compounds with Cruzain inh Det | purified papain, Z-FR-AMC fluorescence cleavage | Potency, µM, actives largely listed as inhibitors | hit rate 41% among 410 | AID 2161, 2009; further: nearly all actives have a fitted effect of over 35% in size
# Target sequence (P00784 whole entry, looked up): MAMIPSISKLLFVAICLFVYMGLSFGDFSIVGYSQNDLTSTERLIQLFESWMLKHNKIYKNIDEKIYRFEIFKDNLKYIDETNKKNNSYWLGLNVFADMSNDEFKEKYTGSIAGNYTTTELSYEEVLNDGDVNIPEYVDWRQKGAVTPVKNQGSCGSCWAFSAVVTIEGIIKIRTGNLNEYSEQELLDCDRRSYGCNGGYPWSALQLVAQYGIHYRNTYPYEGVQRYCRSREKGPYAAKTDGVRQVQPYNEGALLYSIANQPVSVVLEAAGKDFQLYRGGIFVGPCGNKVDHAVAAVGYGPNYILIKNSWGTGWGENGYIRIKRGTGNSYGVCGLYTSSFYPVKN
# Numbers stand for hits; . = inactive; ? = inconclusive; / = no result shown. The call rests on the fitted dose curve; in most records, active means well fitted curve in the direction sought with a large enough effect; inconclusive means small, poorly fitted or top-dose-only effect, or another doubt; inactive means no such curve, though single readings can be large; an effect the other way counts as inactive or inconclusive.
SMILES,Cruzain inh Det,Cruzain noTriton,Papain inh
COc1ccccc1-c1noc(CSc2nnc(Cc3ccccc3)n2-c2ccc(C)c(C)c2)n1,.,.,/
CC(C)(C)n1ncc2c(=O)n(CC(=O)NCCc3ccccc3)cnc21,.,.,/
COc1ccc(-c2nc3c(=O)n(C)c(=O)nc-3n(C)n2)cc1,/,/,.
C=CCOC(=O)N[C@H](/C(C(=O)OC)=C(\C)NCc1ccccc1)c1cccc(C(F)(F)F)c1,.,.,/
Cc1cc(O)c2c(C)c(CC(=O)NCc3ccccc3Cl)c(=O)oc2c1,.,.,/
Cc1ccc(S(=O)(=O)c2nnn3c2nc(NCc2ccc4c(c2)OCO4)c2sccc23)cc1,.,.,/
O=C(Nc1nc(-c2ccco2)c(-c2ccco2)s1)C1CCC1,.,.,/
COc1ccc(-c2csc(NC(=O)c3ccccc3NS(=O)(=O)c3ccc(C)cc3)n2)cc1,.,?,/
Cn1nc(-c2cccnc2)nc2c(=O)n(C)c(=O)nc1-2,/,/,.
CCn1nc(-c2ccccc2C)nc2c(=O)n(C)c(=O)nc1-2,/,/,.
Cc1ccccc1OCc1ccc(-c2nc(C#N)c(NCCCN(C)C)o2)o1,.,.,/
CC1CCCN(c2ccc(C(=O)OCC(=O)N3c4ccccc4Sc4ccccc43)cc2[N+](=O)[O-])C1 (stereo unspecified),.,4µM,.
O=S(=O)(O)c1cc(N=[N+]([O-])c2cc(S(=O)(=O)O)c3ccccc3c2)cc2ccccc12,.,?,/
Fc1ccccc1COc1ccccc1/C=N/Nc1nc(N2CCCC2)nc(N2CCCC2)n1,.,?,/
Cn1nc(-c2ccc(Cl)cc2)nc2c(=O)n(C)c(=O)nc1-2,1.6µM,1.6µM,.
C=CCn1c(SCC(=O)NCc2ccco2)nc2sc3c(c2c1=O)CCCC3,.,.,/
CCCCNc1nc(SC)nc2nc[nH]c12,.,.,/
Cc1cccc(Nc2nc(C#N)nc(NC3CCCC3)n2)c1,/,/,0.45µM
COC(=O)C(C)NC(=O)N1CCN(c2nnc(C)c3c(C)n(-c4ccc(Cl)cc4)nc23)CC1 (stereo unspecified),.,.,/
CC1=C(C(=O)Nc2ccc(C)cc2C)C(C(C)C)n2nc(SCc3ccccc3Cl)nc2N1 (stereo unspecified),.,.,/
CCOC(=O)[C@H](CCc1ccccc1)N[C@@H](C)C(=O)N1[C@H](C(=O)O)C[C@H]2CCCC[C@@H]21,.,?,.
COc1ccccc1N1CCN(C(=O)CN(c2ccccc2OC)S(=O)(=O)c2ccccc2)CC1,.,?,.
Cc1cccc(C)c1NC(=O)C1CCCN(S(=O)(=O)c2c(C)noc2/C=C/N(C)C)C1 (stereo unspecified),.,.,/
Cc1ccc(C(C)(C)C)c(OCC(=O)NCCc2nc3ccccc3[nH]2)c1,.,.,/
O=[N+]([O-])c1cc(S(=O)(=O)Nc2ccccc2)ccc1-n1nnc2ccccc21,11µM,?,.
SMILES,Cruzain inh Det,Cruzain noTriton,Papain inh
Cc1ccccc1OCCCCn1c(CCNC(=O)C2CCCCC2)nc2ccccc21,/,/,11µM
COc1cc2c(cc1NC(=O)c1cccnc1)oc1ccccc12,.,?,/
c1ccc(SCCSc2ccccc2)cc1,.,.,/
O=C(NCc1ccco1)c1ccc2nc3sc4c(c3c(=O)n2c1)CCCC4,10µM,.,25µM
COc1ccc(NC(=S)Nc2ccc(OCc3ccccc3)cc2)cc1OC,.,?,/
CC(C)(C)OC(=O)N1CCC(c2c(C(=O)NCCN3CCOCC3)cnn2-c2ccc(F)cc2F)CC1,.,.,/
Cc1cc2c(C)cc(=O)oc2c2c1NCCC2,25µM,.,16µM
O=C(CCCN1C(=O)/C(=C/c2cccs2)SC1=S)NNC(=O)c1ccccc1O,.,.,/
CC(=O)c1ccc(NC(=O)c2nc(-c3ccccc3)n(-c3ccccc3Cl)n2)cc1,.,.,/
O=C(/C=C/c1ccco1)N/C(=C\c1ccccc1)C(=O)NCCc1nc2ccccc2[nH]1,.,.,/
COc1cc(NC(=O)CCc2c(C)nn(-c3ccc(N4CCCCC4)nn3)c2C)cc(OC)c1OC,.,?,/
COc1ccc(NC(=O)Cn2c(=O)n(Cc3nc(-c4ccccc4)no3)c(=O)c3cc4c(cc32)OCO4)c(OC)c1,.,.,/
CCOc1ccc(-n2c(SCC(=O)Nc3cc(C)ccc3C)nc3c([nH]c4ccccc43)c2=O)cc1,.,.,/
Cc1ccc(C(=O)Nc2c(C(=O)NCc3ccc(Cl)cc3)sc3nc(C)cc(C)c23)cc1,.,.,/
Cc1csc(N/N=C/c2ccc(O)c([N+](=O)[O-])c2)n1,7.1µM,7.9µM,.
COc1cc(C2c3cc4c(cc3C(OC3OC5COC(C)O[C@@H]5C(O)C3O)C3COC(=O)C23)OCO4)cc(OC)c1O (stereo partly specified),.,.,/
O=C(NCCc1cccc(Cl)c1)c1ccc(Cl)c([N+](=O)[O-])c1,.,.,/
Cn1nc(-c2ccc(F)cc2)nc2c(=O)n(C)c(=O)nc1-2,/,/,.
CCOc1ccccc1CNC(=O)CN1C(=O)CCc2cc(S(=O)(=O)N3CCCCC3)ccc21,.,?,/
C(/Oc1ccccc1)=C1\Nn2c(nnc2-c2cc(-c3ccccc3)n[nH]2)S1,/,/,.
CCOC(=O)N1CCN(C(=O)CN(c2cc(Cl)ccc2OC)S(=O)(=O)c2ccccc2)CC1,.,?,/
CCOC(=O)C1CCN(C(=O)c2nn(-c3ccc(C)cc3)c(=O)n(C)c2=O)CC1,.,.,/
O=C1CCCC(=O)N1c1ccc(Oc2ccc(Cl)cc2)cc1,.,.,/
Nc1nc(SCc2ccc([N+](=O)[O-])cc2)c2ncn([C@@H]3O[C@H](CO)[C@H](O)[C@H]3O)c2n1,.,.,/
O=C(NCCCc1nc2ccccc2n1Cc1ccc(F)cc1)C1CCCCC1,.,.,/
SMILES,Cruzain inh Det,Cruzain noTriton,Papain inh
COc1ccccc1NC(=O)c1ccc(NS(=O)(=O)c2ccc(F)c(F)c2F)cc1,.,.,/
COc1cccc(/C=c2\s/c(=C/C(=O)c3ccc(C)cc3)[nH]c2=O)c1OC,.,.,/
CCc1ccccc1NC(=O)Cn1c(=O)n(Cc2ccc(OC)cc2)c(=O)c2oc3ccccc3c21,.,.,/
CCOC(=O)[C@H](CCc1ccccc1)N[C@@H](C)C(=O)N1[C@H](C(=O)O)C[C@H]2CCC[C@@H]21,.,.,/
N#Cc1nc(Nc2cccc([N+](=O)[O-])c2)nc(NC2CCCC2)n1,/,/,2.8µM
O=c1oc2ccccc2cc1-c1csc(Cc2nc(-c3ccc(Br)cc3)cs2)n1,.,3.2µM,.
C=Cn1ccnc1P(=S)(c1ccc(N(C)C)cc1)c1nccn1C=C,.,?,/
CC(=O)c1ccc(NS(=O)(=O)c2ccc(C)cc2)cc1,.,.,/
CN1CCN(NC(=O)CN2C(=O)/C(=C/c3ccccc3F)SC2=S)CC1,.,.,/
COc1ccccc1Cn1c(C2CC(=O)N(c3ccccc3OC)C2)nc2ccccc21 (stereo unspecified),.,.,/
CCCCN1C(=O)C(O)(c2c[nH]c3ccccc23)c2cc(Br)ccc21 (stereo unspecified),.,.,/
CC(C)CC(=O)Nc1nc2nc(-c3ccccc3)cc(=O)n2[nH]1,.,.,/
NC(=O)C(OC(=O)CNC(=O)C1CCCCC1)c1ccccc1 (stereo unspecified),/,/,13µM
O=C(NCCCc1nc2ccccc2n1CCCOc1ccccc1)C1CCCCC1,/,/,.
